Shiga toxin inh = Shiga toxin inhibition; 290,000 tested, 9.2% active; Vero cells, Shiga toxin protein synthesis inhibition reporter; inhibition, % at 38.7 µM; AID 2315; in the data active = inhibition mostly above about 28%, no sharp cut-off; inactive = mostly below about 43%; note: 0% is about no effect
Pf growth 48h = inhibits P. falciparum growth in the first generation, 48 h. P. falciparum luciferase growth in erythrocytes, 48 h. AID 504832. 310,000 tested, 5.9% active. Potency, µM (highest dose often 28.7 µM), for inactives: at the top dose activity change, negative = inhibition, hits mostly inhibitors; note: potency is the fitted concentration of half-maximal effect; % is set by controls: 0 for no effect and ±100 for the full control effect
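Luciferase-expressing parasites in RBCs, 2% Hct / 0.1% parasitemia final; RPMI 1640 + 0.5% Albumax; 37 C, 5% CO2, one generation; luminescence read-out, lower signal = inhibition.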
Cycloheximide cs = counter-screen for Shiga toxin inhibitors: cycloheximide protein synthesis inhibition; cell reporter, cycloheximide protein synthesis inhibition counterscreen; max response, %; 300,000 tested, 12% active; in the data active = max response mostly above about 13%, no sharp cut-off; inactive = mostly below about 14%; note: read at 38.3 µM for the half of the compounds with a filed dose; 0% is about no effect
HCV inhibitor = inhibitors of hepatitis C virus infection | Huh7.5.1 HCVcc-Cre infection, luciferase reporter, 44 h | Potency, µM (series often up to 41.8 µM), for inactives: top-dose activity change, negative = inhibition, hits mostly inhibitors | 340,000 tested, 3.4% active; note: potency is the fitted concentration of half-maximal effect; % is set by controls: 0 for no effect and ±100 for the full control effect
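Infectious HCVcc-Cre (~0.5 moi) was added to cells just after compound, with cells seeded 4 h earlier at 1,000 per well. Luciferase activity after 44 h culture reported infection; substrate was incubated 15 min at room temperature before reading.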
HCMV antiviral = human cytomegalovirus inhibition; HFF cells, HCMV-luciferase reporter, 72 h; stronger effect = lower value; activity change, negative = inhibition, % at 57.5 µM; 410,000 tested, 4.5% active; AID 1259415; in the data active = activity change below about -60%; inconclusive = no clear call, values can overlap the other calls; inactive = above about -39%; note: % is set by controls: 0 for no effect and ±100 for the full control effect
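Cell-based, HFFs, 1000 cells/well, 16 h 37C; cpds in DMSO + HCMV-luc, MOI 1 PFU/cell; 72 h 37C; OneGlo luminescence after 5 min RT; norm. to buffer vs Salinomycin 10uM.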
Pf growth 96h = P. falciparum growth inhibition at 96 hour, primary screen for plastid delayed-death inhibitors | 320,000 tested, 6.9% active | P. falciparum luciferase reporter growth, 96 h | Potency, µM (titrated, usually from 28.7 µM), for inactives: at the highest dose activity change, negative = inhibition, hits mostly inhibitors | AID 504834; note: potency is the fitted concentration of half-maximal effect; % is set by controls: 0 for no effect and ±100 for the full control effect
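P. falciparum expressing integrated firefly luciferase grown in erythrocytes (2% hematocrit, 0.05% parasitemia final) with compounds for 96 hours at 37 C, 5% CO2. Growth inhibition read as loss of luminescence after adding luciferase detection reagent.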
* marks the source's active call; other numbers are inactive results; ? = inconclusive; / = no result given; [ ] = another dose, or the depositor's remark. Only some compounds are listed: those with a hit (about 21% of all), similar ones and a draw of the others. Unless noted, calls come from the whole dose curve; as a rule, active = well fitted inhibition curve with a large enough effect; inconclusive = small, poorly fitted or top-dose-only effect, or another doubt; inactive = no such curve, though single readings can be large or run the other way.

SMILES	Shiga toxin inh	Pf growth 48h	Cycloheximide cs	HCV inhibitor	HCMV antiviral	Pf growth 96h
Cc1ccc(C2=Nc3cccnc3C(c3ccccc3)=NN2)cc1	79.2*	338.1%	49.0*	-18.7%	121.0	-10.7%
COc1ccc(OC)c(C(=O)c2coc3ccc(OC(C)=O)cc23)c1	37.8*	38.4%	25.2	-7.4%	-19.9	71.3%
Cc1ccc2c(c1)c1c3n2CCN(CC(O)CNC(C)C)C3CCC1 (stereo not drawn)	-7.4	?	-4.3	?	25.7	13.1µM*
COc1cccc(-n2c(=O)c3c(C)c(C)sc3n(CC(=O)NCCc3ccc(OC)c(OC)c3)c2=O)c1	/	/	/	/	-0.2	/
O=C(COc1ccccc1Cl)N(Cc1ccco1)Cc1ccco1	/	/	/	/	43.4	/
COc1ccc(CCNC(=O)COC(=O)Cc2ccccc2[N+](=O)[O-])cc1	/	/	/	10.1%	-13.1	/
NC(=O)N/N=C/c1ccc(-c2ccc([N+](=O)[O-])cc2)o1	24.9	53.5%	25.1*	9.7%	2.6	-25.9%
Cc1c(C(=O)Nc2ccccn2)oc2c(Cl)cccc12	/	33.9%	/	?	31.2	41.9%
CCOC(=O)C1CCN(C(=O)c2cc3cc4cc(OC)ccc4nc3o2)CC1	28.7	?	32.2*	6.8%	53.1	63.5%
CCOC(=O)C1CCCN(C(=O)CCCn2nc(C)n3c(cc4sccc43)c2=O)C1 (stereo not drawn)	-18.8	/	-11.9	-0.8%	11.3	2.94µM*
COc1ccc(C(=O)N2CCCC2(C#N)c2ccccc2)cc1[N+](=O)[O-] (stereo not drawn)	18.4	/	-0.8	14.1µM*	68.6	?
COc1ccccc1NC(=O)CCc1nc2ccccc2s1	55.3	0.0%	14.5*	-11.2%	-24.9	19.8%
COc1ccc2nc3oc(C(=O)N4CC(C)CC(C)C4)cc3cc2c1 (stereo not drawn)	55.7*	?	14.2	-26.4%	/	?
O=C(Nc1ccon1)c1sc2cc(Cl)ccc2c1Cl	-5.1	?	-3.1	-9.0%	8.3	-19.1%
NC(=O)NC(=O)CSc1nc2sc(-c3ccccc3)cc2c(=O)n1-c1ccccc1	19.9	16.8%	11.0*	1.3%	-70.0*	38.7%[5.75 µM]
Fc1ccc(Nc2nc(-c3cccnc3)cs2)cc1	145.6*	42.4%	48.4*	?	108.1	38.7%
CCOC(=O)c1cnc2ccc(OC)cc2c1NCCN1CCOCC1	34.1	?	6.6	2.2%	-5.6	?
Cc1cc2ccc3ccccc3c2cc1CN(C)C	59.7*	-25.1%	33.2*	?	17.1	?
CC1CCc2sc3nc(NCc4ccco4)n4ncnc4c3c2C1 (stereo not drawn)	16.9	/	11.4	?	13.2	?
Cc1ccc2c(c1)c1c3n2CCCN(Cc2ccccc2)C3CCC1 (stereo not drawn)	-19.8	0.928µM*	-5.7	?	-21.6	/
O=C(O)COc1ccccc1/C=C1\SC(=S)N(c2cccnc2)C1=O	-8.3	52.3%	-3.6	2.9%	29.3	?
COc1cc(/C=C2\CCc3ccccc3C2=O)cc(OC)c1OC	31.5*	-26.7%	17.6*	?	-74.3*	35.1%
COc1ccc(NC(=O)c2ccc(-n3cncn3)c([N+](=O)[O-])c2)cc1OC	/	-5.3%	/	?	-18.0	?
Cc1ccccc1C(=O)Nc1ccc2nc(Nc3cccc(C(F)(F)F)c3)cc(C)c2c1	/	/	/	/	-12.6	/
COc1ccc2cc(C(c3nnnn3Cc3ccc(F)cc3)N3CCCCCC3)c(=O)[nH]c2c1 (stereo not drawn)	34.8	11.7µM*	-2.0	2.7%	19.3	/
SMILES	Shiga toxin inh	Pf growth 48h	Cycloheximide cs	HCV inhibitor	HCMV antiviral	Pf growth 96h
CN(C)c1ccc(C2Nc3cccc4cccc(c34)N2)cc1	31.3	/	10.8	18.1%	94.4	3.7µM*
CC(C)N(Cc1ccccc1)C(=O)c1ccc2nsnc2c1	24.6	22.7%	0.4	11.7%	-19.5	?
CCN(CC)CCn1c2c(c(SCC(=O)Nc3cc(OC)cc(OC)c3)nc1=O)CCC2	/	49.2%	/	?	-0.8	?
COc1ccc(OC)c(C(=O)C2COC(=O)C2)c1 (stereo not drawn)	5.8	10.4µM*	-0.6	0.3%	-24.7	49.2%
COc1ccc(NC(=O)CN(C)C(=O)CCCc2nc3ccccc3s2)cc1	/	-17.7%	/	0.9%	14.5	8.7%
CC(C)(OC(=O)c1ccc(C#N)cc1)c1cc2ccccc2c(=O)o1	/	17.4%	/	3.5%	-5.4	24.2%
Cc1cc(NC(=O)c2ccccc2)ncc1NC(=O)c1cccs1	123.9*	118.5%	40.2*	0.4%	52.9	3.2%
Cc1ccnc(NC(=O)c2ccc(C(=O)c3ccccc3)cc2)c1	/	10.6%	/	5.3%	5.3	-26.1%
Cn1nnc2cc(NC(=O)Nc3cccc(Cl)c3)ccc21	51.9*	/	37.5*	0.3%	-102.4*	2.2%
COc1ccc(Cn2nnnc2C(c2cc3ccc(OC)cc3[nH]c2=O)N2CCC(C)CC2)cc1 (stereo not drawn)	18.4	/	10.7	-9.1%	-39.6	9.28µM*
CCN=c1scc(C)n1/N=C/c1ccsc1	104.4*	131.1%	46.8*	-2.8%	138.6	2.4%
O=c1c(O)c(-c2ccc(O)cc2)oc2cc(O)cc(O)c12	/	/	/	6.31µM*	/	/
CC(=O)Oc1ccc(OC(C)=O)c(S(=O)(=O)c2ccc(C)c(C)c2)c1	2.8	23.1%	-3.1	4.0%	-11.7	11.7µM*
Cc1nc(-c2ccc(F)cc2)sc1CCNC(=O)c1ccco1	/	/	/	/	34.3	/
CC/C(=C(\c1ccccc1)c1ccc(OCCN(C)C)cc1)c1ccccc1	/	13.1µM*	/	3.16µM*	?	?
Cc1cc(C)c(OCC(=O)OCC(=O)NCCC2=CCCCC2)c(C)c1	/	17.4%	/	6.6%	-4.3	47.4%
O=C(NCc1ccccn1)C(=O)N/N=C/c1ccc2c(c1)OCO2	50.2*	19.8%	16.1	-2.4%	-90.5*	4.65µM*
O=C(Nc1ccc(S(=O)(=O)Nc2ccccn2)cc1)c1cccc([N+](=O)[O-])c1	-4.2	?	-0.8	-9.4%	-6.8	-6.5%
N#Cc1c(NCCCO)nc(NCc2ccccc2)c2c1CCN(Cc1ccccc1)C2	-9.5	?	-5.9	11.2µM*	22.9	10.4µM*
O=[N+]([O-])c1ccc(-c2ccc(C=Nc3cccc4ccccc34)o2)cc1	7.0	12.1%	6.6	5.5%	18.0	-28.2%
CC1(C)Cc2c(sc3nc(-c4ccccc4)oc(=O)c23)CO1	17.9	-4.3%	6.5	8.7%	17.2	-27.7%
C/C(=N/Nc1nc(C)c(C)s1)c1cccc([N+](=O)[O-])c1	29.9*	?	29.7*	?	6.2	?
N#Cc1ccsc1NC(=O)C1CC(=O)N(Cc2ccccc2)C1 (stereo not drawn)	/	-3.4%	/	15.2%	-35.1	28.6%
